Test [1] can be described thus: A549 cell viability effects, profiling panel, calcein-AM fluorescence, 48 h, basal (AID 1162). Note: test concentration not given here. The following applies: higher = more signal.
Test [2] is described as follows: adipocyte viability effects, profiling panel, cell-based, 3T3-L1 adipocytes, calcein-AM fluorescence, 48 h, basal (AID 1163). Note: test concentration not given here. The following applies: 3T3-L1 adipocytes viability, higher = more signal.
The nature of test [3]: HepG2 cell viability effects, profiling panel, calcein-AM fluorescence, 48 h, basal (AID 1164). Note: test concentration not given here. The following applies: higher = more signal.
Test [4] in a line: MM1S cell viability effects, profiling panel, calcein-AM fluorescence, 48 h, basal (AID 1165).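 Note: viability of MM1S multiple myeloma cells under basal unstimulated conditions; test concentration not given here.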 Conditions: higher = more signal.
A short description of test [5]: basal RPMI8226 viability, no added stimulus, profiling panel, cell-based, calcein-AM fluorescence, 48 h, PK04 Diversity Set (AID 1166).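 Note: cells grown under basal conditions without added stimulus; test concentration not given here.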 Conditions: RPMI8226 myeloma viability, higher = more signal.
The nature of test [6]: basal HepG2 mitochondrial membrane potential changes, profiling panel, cell-based, JC-1 fluorescence, 24 h, 100 nL compound (AID 1167). Note: test concentration not given here. The following applies: higher = more signal.
Test [7] in a line: basal 3T3-L1 adipocyte mitochondrial potential changes, profiling panel, cell-based, JC-1 fluorescence, 3T3-L1 adipocytes, 24 h, 100 nL compound (AID 1168). Note: test concentration not given here. Conditions: JC-1 mitochondrial fluorescence, higher = more signal, called active from +8 up or from −8 down.
Test [8] in a line: basal RPMI8226 mitochondrial membrane potential changes, profiling panel, cell-based, JC-1 fluorescence, 24 h, 100 nL compound (AID 1169). Note: test concentration not given here. Conditions: RPMI8226 myeloma, JC-1 mitochondrial potential fluorescence, higher = more signal.
Test [9] can be described thus: basal MM1S mitochondrial membrane potential changes, profiling panel, cell-based, JC-1 fluorescence, 24 h, 100 nL compound (AID 1170). Note: test concentration not given here. The following applies: higher = more signal.
The nature of test [10]: A549 lung cancer cell viability effects, profiling panel, resazurin fluorescence, 24 h, PK04 Diversity Set (AID 1171). Note: test concentration not given here. Conditions: higher = more signal, called active from +8 up or from −8 down. On the technique in general: The colour change of resazurin is a common sign of viable cells or microbes.
Test [11] in a line: HepG2 liver cancer cell viability effects, profiling panel, resazurin fluorescence, 24 h, PK04 Diversity Set (AID 1172). Note: test concentration not given here. Conditions: higher = more signal.
A short description of test [12]: basal S. cerevisiae growth modulation, no modifier, primary screen, OD600, strain BY4716, 24 h, basal condition (AID 1173). Conditions: OD600, 24 h, higher = more signal, called active from +8 up or from −8 down.
Test [13] is described as follows: MM1S myeloma cell viability, profiling panel, resazurin fluorescence, basal, 24 h, PK04 Diversity Set (AID 1174).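 Note: MM1S multiple myeloma cell line; test concentration not given here.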 Conditions: higher = more signal, called active from +8 up or from −8 down.
Test [14] has as its target Dihydroorotate dehydrogenase (quinone), mitochondrial (Plasmodium falciparum (isolate 3D7)) (UniProt Q08210). The test can be described thus: PfDHODH enzyme inhibitors, primary screen, biochemical, C-terminal His tag, absorbance 600 nm (AID 1175).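 Note: recombinant parasite enzyme with a five histidine tag at its C terminus; test concentration not given here.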 The following applies: DCIP absorbance 600 nm, higher = more signal, called active from +8 up or from −8 down.
The nature of test [15]: P. aeruginosa biofilm formation inhibitors, primary screen, strain PAO1, LB-PBS medium, absorbance 600 nm (AID 1176). Note: test concentration not given here. Conditions: P. aeruginosa PAO1 growth/biofilm, A600, 12 h; higher = more signal.
Test [16] can be described thus: S. cerevisiae RM11-1a growth modifiers, primary screen, strain RM11-1a, OD600, basal, 24 h (AID 1177).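 Note: cultures grown under basal conditions with no added stressor; test concentration not given here.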 The following applies: OD600, 24 h, higher = more signal, called active from +8 up or from −8 down.
The nature of test [17]: E. coli acrAB mutant growth effects, primary screen, E. coli filamentation inducers, strain DRC39, OD650, 24 h (AID 1178).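 Note: growth measured as culture turbidity by optical density at 650 nm; test concentration not given here.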 The following applies: higher = more signal, called active from +8 up or from −8 down.
Test [18] is described as follows: E. coli acrAB mutant growth effects, primary screen, E. coli filamentation inducers, strain DRC39, OD650, 48 h (AID 1179).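 Note: screen aims at cell division blockers that make cells filament.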 The following applies: E. coli DRC39 delta-acrAB growth, higher = more signal, called active from +8 up or from −8 down.
Test [19] can be described thus: RPMI8226 myeloma cell viability, profiling panel, resazurin fluorescence, basal, 24 h, PK04 Diversity Set (AID 1180).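 Note: RPMI8826 multiple myeloma cell line at 5000 cells per well; test concentration not given here.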 Conditions: higher = more signal.
Test [20] deals with E3 ubiquitin-protein ligase XIAP (Homo sapiens) (UniProt P98170). Description: XIAP binders, primary screen, biophysical, small-molecule microarray, fluorescence 635 nm (AID 1181).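 Note: score merges 667 nm emission and signal to noise over triplicate slides.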 The following applies: small-molecule microarray binding, higher = more signal.
E3 ubiquitin-protein ligase XIAP (Homo sapiens), sequence (P98170 whole entry, looked up): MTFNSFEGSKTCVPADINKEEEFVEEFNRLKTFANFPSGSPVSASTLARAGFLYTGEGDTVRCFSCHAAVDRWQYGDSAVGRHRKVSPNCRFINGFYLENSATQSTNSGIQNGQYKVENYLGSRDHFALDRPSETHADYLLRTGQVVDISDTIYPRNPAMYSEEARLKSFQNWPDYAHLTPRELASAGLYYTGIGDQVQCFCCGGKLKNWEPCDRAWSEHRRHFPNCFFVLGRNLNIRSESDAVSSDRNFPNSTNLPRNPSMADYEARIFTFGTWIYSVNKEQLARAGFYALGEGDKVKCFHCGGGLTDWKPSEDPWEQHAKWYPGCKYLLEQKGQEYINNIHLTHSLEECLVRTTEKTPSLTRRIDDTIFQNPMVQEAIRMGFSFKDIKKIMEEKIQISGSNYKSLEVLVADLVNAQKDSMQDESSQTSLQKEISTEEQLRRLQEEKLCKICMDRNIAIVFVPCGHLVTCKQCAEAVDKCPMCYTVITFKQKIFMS

Molecules are shown by their SMILES. Calls of active or inactive are those of the source. Unless noted, the rule behind the calls is not given here.

Dihydroorotate dehydrogenase (quinone), mitochondrial (Plasmodium falciparum (isolate 3D7)), sequence (Q08210 whole entry, looked up): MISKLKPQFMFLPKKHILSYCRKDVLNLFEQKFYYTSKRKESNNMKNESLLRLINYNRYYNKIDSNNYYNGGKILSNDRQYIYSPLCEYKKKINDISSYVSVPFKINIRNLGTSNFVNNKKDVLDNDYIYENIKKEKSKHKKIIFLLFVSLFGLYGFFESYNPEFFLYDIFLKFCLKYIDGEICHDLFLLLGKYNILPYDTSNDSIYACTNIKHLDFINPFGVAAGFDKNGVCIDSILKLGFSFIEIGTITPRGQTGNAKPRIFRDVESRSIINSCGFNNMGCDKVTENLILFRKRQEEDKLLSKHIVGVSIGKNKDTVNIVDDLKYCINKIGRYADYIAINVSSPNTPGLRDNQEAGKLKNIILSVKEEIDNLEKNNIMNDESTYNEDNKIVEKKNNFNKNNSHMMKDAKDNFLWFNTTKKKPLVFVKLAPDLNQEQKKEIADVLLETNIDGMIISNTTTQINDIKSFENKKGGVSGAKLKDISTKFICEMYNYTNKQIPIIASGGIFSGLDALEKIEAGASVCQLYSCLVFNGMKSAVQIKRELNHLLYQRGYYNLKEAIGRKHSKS

For the compound `COC(=O)[C@@]1(Cc2ccc(F)cc2)[C@H]2c3cc(C(=O)N4CCCC4)n(CCc4c[nH]c5ccccc45)c3C[C@H]2CN1C(=O)c1ccccc1`, the z-score in [1] was -1.41; in [2], -0.743; in test [3] it was -1.33; in test [4], -1.57; in test [5] it was -3.02; in [6] it was 0.28. The z-score is -0.222 (inactive) in [7]; -0.915 in test [8]; -1.21 in test [9]; -1.22 (inactive) in test [10]; -1.03 in test [11]; 1.74 (inactive) in test [12]. Also, the z-score is -2.23 (inactive) in test [13]; 0.343 (inactive) in [15]; 0.0323 (inactive) in test [16]; -1.4 (inactive) in test [17]; -0.319 (inactive) in [18]; -2.94 in test [19]. The values for the composite z-score in [14] and in test [20] were -0.106 (inactive) and -0.018, respectively.
Turning to `COc1ccc([Si](C)(C)[C@@H]2[C@@H](CCO)O[C@]3(C(=O)N(Cc4ccccc4)c4ccc(NC(=O)[C@H](C)O)cc43)[C@H]2C)cc1`, the z-score in test [1] was -2.21; in test [2], 0.641; in test [3], -4.61; in test [4], -2.62; in test [5], -4.3; in test [6] it was -2.7. For the same compound, the z-score in test [7] was -0.241 (inactive); in [8], -0.972; in [9], -2.15; in [10] it was -3.3 (inactive); in [11], -4.57; in test [12], 2.31 (inactive). Besides, the z-score was -6.39 (inactive) in [13]; 1.45 (inactive) in [15]; 5.11 (inactive) in [16]; 0.912 (inactive) in test [17]; 0.477 (inactive) in [18]; -6.12 in [19]. For the same compound, the composite z-score in [14] was -0.347 (inactive); in test [20], 0.157.
For `O=C1[C@H]2C=C(I)[C@H](C[C@@H]2OCCOCCO)[C@@]12CO2`, the z-score in [1] is -0.461; in [2], -1.03; in test [3], -0.773; in test [4], -0.582; in [5], -0.537; in test [6], -1.77. Besides, the z-score in [7] was -0.473 (inactive); in test [8], -0.196; in test [9], -0.807; in test [10], 0.323 (inactive); in test [11] it was 0.0263; in [12], -0.28 (inactive). Also, the z-score in [13] was -0.448 (inactive); in test [15], 0.224 (inactive); in test [16] it was -0.145 (inactive); in [17], -0.331 (inactive); in [18], -0.175 (inactive); in [19], -0.244. Further, the composite z-score in test [14] is 0.0832 (inactive); in test [20], -0.304.
On to `O=C1C[C@]2(c3ccc([N+](=O)[O-])cc3)C(=O)N(C3CC3)c3cc(CO)ccc3[C@H]2N1CC12CC3CC(CC(C3)C1)C2`, for which the z-score in test [1] is 0.207; in test [2] it was 0.368; in [3] it was -0.67; in test [4], 0.352; in test [5], -0.947; in test [6], -0.148. The z-score in test [7] was -0.837 (inactive); in test [8] it was 0.787; in test [9] it was -1.1; in [10], -0.452 (inactive); in test [11], -0.742; in test [12] it was 0.359 (inactive). Further, the z-score in [13] is -0.118 (inactive); in [15], 0.677 (inactive); in test [16], 0.866 (inactive); in test [17], -0.292 (inactive); in test [18], -0.616 (inactive); in [19], 0.0683. Also, the composite z-score in test [14] was -3.84 (inactive); in test [20] it was -0.158.
Regarding `Cc1ccc(N2C(=O)c3ccccc3[C@@H](C(=O)NCCCN(C)C)[C@@H]2c2ccc(CO)cc2)nc1`, the z-score in [1] was -0.249; in test [2], 0.297; in test [3], 0.0355; in test [4], 0.817; in test [5], -0.71; in test [6], -0.685. For the same compound, the z-score in test [7] was 0.208 (inactive); in [8], -0.0886; in test [9], -0.241; in test [10] it was -0.0494 (inactive); in test [11] it was 0.258; in test [12] it was -0.957 (inactive). The z-score in test [13] is -0.252 (inactive); in test [15], -0.397 (inactive); in [16] it was -0.64 (inactive); in [17] it was -0.152 (inactive); in [18], 0.327 (inactive); in test [19], 0.262. Further, the composite z-score in test [14] was -0.746 (inactive); in test [20], -0.102.
Turning to `CC(c1ccccc1)C(O)C1C=CC2C(=O)N(C)C(=O)C2N1Nc1ccccc1` (stereo not given), the z-score in test [1] was -0.227; in test [2] it was -0.856; in [3] it was 0.36; in [4] it was -2.65; in [5], -0.435; in [6], -0.624. Also, the z-score is -0.83 (inactive) in [7]; 0.446 in test [8]; -0.527 in test [9]; -0.183 (inactive) in test [10]; -0.705 in test [11]; -0.0181 (inactive) in [12]. Also, the z-score in [13] is -1.27 (inactive); in test [15], 0.944 (inactive); in test [16] it was -0.0455 (inactive); in test [17], -1.12 (inactive); in test [18] it was -0.374 (inactive); in [19], -1.1. Besides, the composite z-score in test [14] was -0.475 (inactive); in [20], -0.0654.
As to `C=CCN1Cc2ccccc2[C@@H]2OC(c3ccc(OCCCO)cc3)=N[C@]2(CC=C)C1=O`, the z-score was -0.546 in [1]; 1.44 in test [2]; 0.274 in test [3]; -2.62 in test [4]; -2.83 in test [5]; 0.752 in test [6]. The z-score in [7] was 0.0517 (inactive); in test [8], -1.09; in test [9] it was 0.278; in test [10] it was 0.0576 (inactive); in [11], 0.151; in test [12] it was -1.94 (inactive). Also, the z-score was 0.0504 (inactive) in test [13]; 0.314 (inactive) in [15]; -0.0316 (inactive) in test [16]; 0.997 (inactive) in test [17]; 0.64 (inactive) in [18]; -0.747 in test [19]. Besides, the composite z-score was -0.0817 (inactive) in [14] and 0.247 in [20].
For `C=CC[C@@]1(C(=O)NCCCOC)N=C(c2ccc(OCCCO)cc2)O[C@@H]1c1ccccc1N=[N+]=[N-]`, the z-score in test [1] is 1.42; in [2], 0.0373; in test [3], -0.465; in [4], -1.06; in test [5], 0.241; in test [6], 1.62. Further, the z-score is 0.863 (inactive) in [7]; -0.178 in test [8]; -0.917 in test [9]; 0.2 (inactive) in test [10]; 1.06 in test [11]; -0.537 (inactive) in [12]. The z-score in test [13] was -0.394 (inactive); in test [15], -0.814 (inactive); in [16], 0.464 (inactive); in test [17] it was 0.868 (inactive); in [18], 1.43 (inactive); in test [19], -0.137. For the same compound, the values for the composite z-score in test [14] and in [20] were 1.05 (inactive) and 0.598, respectively.
For `CC1CC/C=C\[C@H]2OC34C=CCN(C(C)C)C(=O)[C@H]3N(CCO)C(=O)[C@@H]4C2C(=O)O1` (stereo not given in full), the z-score in test [1] is 0.649; in [2] it was 0.668; in test [3] it was -0.255; in [4], 0.824; in test [5], -1.11; in test [6], 0.813. Moreover, the z-score in [7] was 0.691 (inactive); in [8] it was 0.021; in test [9], 1.65; in test [10] it was -0.969 (inactive); in test [11], -0.961; in [12] it was 0.486 (inactive). For the same compound, the z-score was 0.802 (inactive) in test [13]; -0.413 (inactive) in test [15]; 0.651 (inactive) in test [16]; 0.764 (inactive) in [17]; 0.341 (inactive) in [18]; 0.838 in [19]. Further, the composite z-score is 0.705 (inactive) in test [14] and 0.0484 in [20].

(Values after PubChem BioAssay.)
